PI5P4Ka inh – PI5P4K alpha (human) kinase inhibition; PI5P4Kalpha enzyme, ADP-Glo luminescence, 60 min; stronger effect = lower value; max response, %; P48426; AID 652105; 330,000 tested, 1.2% active; active = max response of -50% or lower; inconclusive = between -30% and -50%; inactive = -30% or higher; note: value at the top dose of about 77 µM
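PI5P4Kalpha ADP-Glo assay; 5 microM ATP final; 60 min RT reaction; HEPES pH 7.4/EGTA/CHAPS, 5% DMSO; controls lacking substrate or enzyme; luminescent end-point.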
BAZ2B inh – inhibitors of human BAZ2B bromodomain; Q9UIF8; AlphaScreen BAZ2B-H3K14Ac peptide displacement; Potency, µM (doses to about 114 µM), hits mostly inhibitors; 360,000 tested, 4.4% active; note: nearly all actives have a fitted effect of over 60% in size
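Protein-peptide AlphaScreen: BAZ2B 50 nM, b-H3K14Ac 50 nM, 1x PBS pH 7.4 + 0.01% Tween-20. Preincubation 30 min RT; cpd 30 min RT (top 110 uM); beads 20 min RT, light-protected.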
JMJD2A Tudor inh – blocks the human JMJD2A Tudor domain | O75164 | AlphaScreen JMJD2A-Tudor / H3K4me3 peptide binding | Potency, µM (top dose mostly 114 µM), actives largely listed as inhibitors | 390,000 tested, 4.4% active; note: nearly all actives have a fitted effect of over 50% in size
HP1b chromo inh – inhibitors of HP1-beta chromodomain binding to methylated histone tails; P83916; AlphaScreen HP1-beta / biotin-H3K9me3 peptide binding; Potency, µM (titrated, usually from 114 µM), usual class: inhibitors; 390,000 tested, 0.56% active; AID 540317; note: nearly all actives have a fitted effect of over 70% in size
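Compound inhibition of the preformed complex between 50 nM HP1-beta and 50 nM biotinylated H3K9me3 peptide was read by AlphaScreen. Buffer was PBS pH 7.4 with 0.01% Tween-20. Incubations ran 30 min at room temperature, with 10 ug/mL donor/acceptor beads.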
KDM4E inh – JMJD2E (human) inhibition. 230,000 tested, 1.6% active. Potency, µM (highest dose often 57.1 µM), most hits filed as inhibitors. B2RXH2. AID 2147. JMJD2E catalytic domain, FDH-coupled NADH fluorescence (FDH is formaldehyde dehydrogenase); active = well fitted inhibition curve with a large enough effect, not every such curve was filed as active; inconclusive = small, poorly fitted or top-dose-only effect, or another doubt; inactive = no such curve, though single readings can be large or run the other way; note: nearly all actives have a fitted effect of over 50% in size
L3MBTL1 block – L3MBTL1 (human) inhibition. Q9Y468. AlphaScreen L3MBTL1–H3K9me1 peptide binding. Potency, µM (titrated, usually from 57.1 µM), hits mostly inhibitors. 230,000 tested, 0.66% active. AID 485360; note: nearly all actives have a fitted effect of over 60% in size
Target sequence (Q9Y468 whole entry, looked up): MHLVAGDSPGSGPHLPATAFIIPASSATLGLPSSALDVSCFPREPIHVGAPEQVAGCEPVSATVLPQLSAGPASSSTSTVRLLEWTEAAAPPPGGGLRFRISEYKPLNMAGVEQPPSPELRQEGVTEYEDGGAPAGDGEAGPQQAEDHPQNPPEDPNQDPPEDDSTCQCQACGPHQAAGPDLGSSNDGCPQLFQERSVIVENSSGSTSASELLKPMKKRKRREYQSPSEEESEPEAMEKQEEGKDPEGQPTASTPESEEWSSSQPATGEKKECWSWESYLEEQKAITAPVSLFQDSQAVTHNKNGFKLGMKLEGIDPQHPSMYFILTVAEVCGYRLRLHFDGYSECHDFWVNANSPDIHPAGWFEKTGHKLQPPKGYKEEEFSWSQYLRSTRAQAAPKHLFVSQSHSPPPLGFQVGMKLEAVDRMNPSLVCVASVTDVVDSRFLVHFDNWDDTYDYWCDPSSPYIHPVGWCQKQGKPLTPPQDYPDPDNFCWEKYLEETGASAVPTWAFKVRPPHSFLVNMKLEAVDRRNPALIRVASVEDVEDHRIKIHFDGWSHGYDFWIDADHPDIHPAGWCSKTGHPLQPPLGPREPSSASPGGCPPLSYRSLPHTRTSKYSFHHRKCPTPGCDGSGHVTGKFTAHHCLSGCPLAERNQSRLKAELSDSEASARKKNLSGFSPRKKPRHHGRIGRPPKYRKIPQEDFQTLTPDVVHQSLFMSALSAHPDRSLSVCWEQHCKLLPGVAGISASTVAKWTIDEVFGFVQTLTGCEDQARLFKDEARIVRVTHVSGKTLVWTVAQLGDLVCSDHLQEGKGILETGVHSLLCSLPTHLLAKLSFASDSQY
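AlphaScreen assay: L3MBTL1 (50 nM final) was preincubated 30 min at room temperature with biotinylated H3(1-15)K9me1 peptide (75 nM final), then 30 min with library compounds; streptavidin donor and nickel chelate acceptor beads (10 ug/mL final) added, 30 min dark.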
Numbers stand for hits; ! = not confirmed by another sample; [ ] = another dose, or the depositor's remark. Most compounds without a hit are left out; they make up all but 5.7% or so of the library. Unless noted, calls come from the whole dose curve; as a rule, active = well fitted inhibition curve with a large enough effect; inconclusive = small, poorly fitted or top-dose-only effect; inactive = no such curve, though single readings can be large or run the other way.

What do the screens show for `Cc1[nH]c(-c2ccc3c(c2)OCO3)nc1C(=O)O`?
PI5P4Ka inh: inconclusive; BAZ2B inh: 50µM; JMJD2A Tudor inh: 22µM; HP1b chromo inh: inactive; KDM4E inh: inconclusive

What do the screens show for `CCC1Oc2ccccc2N(CC(=O)NCc2cc(OC)ccc2OC)C1=O` (stereo unspecified)?
BAZ2B inh: inactive; JMJD2A Tudor inh: inactive; HP1b chromo inh: inactive

How did C[c-]1[c-](C)[c-](C)[c-](C)[c-]1C.[Fe].c1cc2nccc(N3CCCC3)[c-]2c1 (stereo unspecified) do in these assays?
PI5P4Ka inh: inconclusive; BAZ2B inh: 40µM; JMJD2A Tudor inh: 45µM; HP1b chromo inh: 18µM!; KDM4E inh: 10µM!

Results for N#Cc1nc(COc2ccc(Cl)cc2Cl)oc1N1CCOCC1 ?
BAZ2B inh: 45µM; JMJD2A Tudor inh: inconclusive; HP1b chromo inh: inactive; KDM4E inh: inactive; L3MBTL1 block: inactive

How did C=CCn1c(-c2cc(-c3ccccc3)sc2N)n[nH]c1=S do in these assays?
PI5P4Ka inh: inactive; BAZ2B inh: inactive; JMJD2A Tudor inh: inactive; HP1b chromo inh: inactive; KDM4E inh: inactive; L3MBTL1 block: inactive

What do the screens show for `CCOc1ncccc1C(=O)Nc1ccc(C)c(S(=O)(=O)N2CCCCCC2)c1`?
PI5P4Ka inh: inactive; BAZ2B inh: inactive; JMJD2A Tudor inh: 20µM; HP1b chromo inh: inactive; L3MBTL1 block: inactive

Results for COc1ccc(N/N=C(\C=N\O)C(=O)c2ccc(OC)cc2)cc1 ?
PI5P4Ka inh: inactive; BAZ2B inh: 40µM; JMJD2A Tudor inh: inconclusive; HP1b chromo inh: inactive; KDM4E inh: inactive

How did Cc1ccc(/C=C2\SC(=S)N(CCC(=O)NCCCN3CCOCC3)C2=O)cc1 do in these assays?
PI5P4Ka inh: inactive; BAZ2B inh: inactive; JMJD2A Tudor inh: inactive; HP1b chromo inh: inactive

How did O=C(CNCCc1ccc(Cl)cc1Cl)NCc1ccco1 do in these assays?
PI5P4Ka inh: inactive; BAZ2B inh: inactive; JMJD2A Tudor inh: inactive; HP1b chromo inh: inactive; KDM4E inh: inactive; L3MBTL1 block: inactive

Results for COc1ccc(-n2ncc3c2ncn2nc(COc4ccc(Cl)cc4)nc32)cc1 ?
BAZ2B inh: inactive; JMJD2A Tudor inh: inactive; HP1b chromo inh: inactive

Results for Cc1ccc(Nc2ccc(S(=O)(=O)N3CCOCC3)cc2[N+](=O)[O-])c(C)c1 ?
PI5P4Ka inh: inactive; BAZ2B inh: 10µM; JMJD2A Tudor inh: inconclusive; HP1b chromo inh: inconclusive; KDM4E inh: inactive; L3MBTL1 block: inconclusive

Results for Cc1ccc(NC(=O)CN(C)C2CCCCC2)cc1Br ?
PI5P4Ka inh: inactive; BAZ2B inh: 50µM; JMJD2A Tudor inh: 18µM; HP1b chromo inh: inconclusive; KDM4E inh: inactive; L3MBTL1 block: inactive

Results for CCCSCC(=O)Nc1ncc2c(n1)-c1ccccc1CC2 ?
PI5P4Ka inh: inactive; BAZ2B inh: 56µM; JMJD2A Tudor inh: inconclusive; HP1b chromo inh: inactive; KDM4E inh: inconclusive; L3MBTL1 block: inconclusive

How did COc1cccc(/C=C2\SC(=S)N(CCCC(=O)N3CCCCC3CCO)C2=O)c1 (stereo unspecified) do in these assays?
PI5P4Ka inh: inactive; BAZ2B inh: 25µM; JMJD2A Tudor inh: 20µM; HP1b chromo inh: inactive

What do the screens show for `N#Cc1cccc(NC(=O)C2CCN(S(=O)(=O)c3ccc4[nH]c(=O)ccc4c3)CC2)c1`?
BAZ2B inh: inactive; JMJD2A Tudor inh: inactive; HP1b chromo inh: inactive

What do the screens show for `CC(C(=O)Nc1ccc(O)cc1C(=O)O)N1C(=O)/C(=C\c2cccs2)SC1=S` (stereo unspecified)?
PI5P4Ka inh: inconclusive; BAZ2B inh: 50µM; JMJD2A Tudor inh: 45µM; HP1b chromo inh: inconclusive

How did Cn1c(SCC(=O)Nc2ccc(C(=O)O)cc2)nc2scc(-c3ccccc3Cl)c2c1=O do in these assays?
PI5P4Ka inh: -70.7; JMJD2A Tudor inh: inactive; HP1b chromo inh: inactive; L3MBTL1 block: inactive

Results for CCN(c1cccc(C)c1)S(=O)(=O)c1nnc(NC(=O)C2CCCCC2)s1 ?
BAZ2B inh: inactive; JMJD2A Tudor inh: inactive; HP1b chromo inh: inactive

Results for CCOC(=O)c1ccc(N2CCN(c3ccc(F)cc3)CC2)c(NC(=O)Nc2ccc(CC)cc2)c1 ?
BAZ2B inh: inactive; JMJD2A Tudor inh: inactive; HP1b chromo inh: inactive

How did COc1ccc(/C=C(/NC(=O)c2ccccc2)C(=O)NCCCn2ccnc2)cc1OC do in these assays?
PI5P4Ka inh: inactive; BAZ2B inh: inactive; JMJD2A Tudor inh: inactive; HP1b chromo inh: inactive

What do the screens show for `Cc1ccccc1NCC(=O)N/N=C\C=C\c1cccc([N+](=O)[O-])c1`?
PI5P4Ka inh: inactive; BAZ2B inh: inconclusive; JMJD2A Tudor inh: 50µM; HP1b chromo inh: inactive; KDM4E inh: inconclusive; L3MBTL1 block: inactive

How did COC(=O)[C@@H](N)Cc1ccc(O)c(O)c1 do in these assays?
PI5P4Ka inh: inactive; BAZ2B inh: inactive; JMJD2A Tudor inh: inactive; HP1b chromo inh: inactive; KDM4E inh: 13µM; L3MBTL1 block: inactive

Results for CC(C)Cc1cc(C(=O)O)n[nH]1 ?
PI5P4Ka inh: inactive; BAZ2B inh: 50µM; JMJD2A Tudor inh: 25µM; HP1b chromo inh: inactive; KDM4E inh: inactive

How did N#CC(Cc1ccc(O)c(O)c1)C(=O)N1CCc2ccccc21 (stereo unspecified) do in these assays?
KDM4E inh: 20µM

What do the screens show for `Fc1ccccc1N1CCN(c2nccn3nc(-c4ccc(Br)cc4)cc23)CC1`?
BAZ2B inh: inactive; JMJD2A Tudor inh: inactive; HP1b chromo inh: inactive

Results for COC(Cn1c(-c2cccc(S(=O)(=O)N(C)C)c2)n[nH]c1=S)OC ?
PI5P4Ka inh: inactive; JMJD2A Tudor inh: 7.9µM; HP1b chromo inh: inactive; KDM4E inh: inactive; L3MBTL1 block: inactive

How did Cc1cc(C)n2c(SCC(=O)NCc3ccc4c(c3)OCO4)nnc2n1 do in these assays?
PI5P4Ka inh: inactive; BAZ2B inh: inactive; JMJD2A Tudor inh: 79µM; HP1b chromo inh: inactive; KDM4E inh: inactive

Results for CCOC(=O)CSc1ccc(S(=O)(=O)N(C)C2CCCCC2)cc1[N+](=O)[O-] ?
BAZ2B inh: inconclusive; JMJD2A Tudor inh: 56µM; HP1b chromo inh: inactive; KDM4E inh: inactive

What do the screens show for `COC(=O)C1=C(C)N(Cc2ccccc2)C(=NCCc2cccnc2)N[C@H]1c1ccc(Br)cc1`?
PI5P4Ka inh: inactive; BAZ2B inh: 56µM; JMJD2A Tudor inh: 28µM; HP1b chromo inh: inactive; L3MBTL1 block: inactive

Results for COc1cccc(CN(C(=O)COc2ccc(Cl)c(C)c2)C2CCS(=O)(=O)C2)c1 (stereo unspecified) ?
BAZ2B inh: inactive; JMJD2A Tudor inh: inactive; HP1b chromo inh: inactive

Results for Cc1ccc2c(CNC3CCC(C)CC3)c(C(=O)O)n(Cc3cccc(F)c3)c2c1 (stereo unspecified) ?
BAZ2B inh: inactive; JMJD2A Tudor inh: inactive; HP1b chromo inh: inactive

From PubChem BioAssay
